Results published in PubChem BioAssay (NCI).
About 83,000 compounds went through this panel and 20% of them were active in at least one assay; those are over-represented in the sample as a whole.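 Assay: single dose, 48 h. Readout: percent growth (0 = no net growth; negative = cell death). Active: <10.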 Unmarked numbers belong to inactive results. Active and inactive are the calls of the source.

Experiments:
Test in all cases: NCI-60 one-dose screen, 48 h (100 = growth as untreated, 0 = no growth, -100 = all killed)
Conditions in all cases: 10 µM unless noted
HT29 colon = tested on: HT29 colon
SNB-75 CNS = tested on: SNB-75 CNS
SNB-19 CNS = tested on: SNB-19 CNS
U251 CNS = tested on: U251 CNS
PC-3 prostate = tested on: PC-3 prostate
SK-MEL-5 melanoma = tested on: SK-MEL-5 melanoma
UACC-62 melanoma = tested on: UACC-62 melanoma
LOX IMVI melanoma = tested on: LOX IMVI melanoma
SK-MEL-28 melanoma = tested on: SK-MEL-28 melanoma
SK-MEL-2 melanoma = tested on: SK-MEL-2 melanoma
EKVX NSCLC = tested on: EKVX NSCLC
SN12C renal = tested on: SN12C renal
UO-31 renal = tested on: UO-31 renal
TK-10 renal = tested on: TK-10 renal
ACHN renal = tested on: ACHN renal
CAKI-1 renal = tested on: CAKI-1 renal
A498 renal = tested on: A498 renal
CCRF-CEM leukemia = tested on: CCRF-CEM leukemia
MOLT-4 leukemia = tested on: MOLT-4 leukemia

Row | SMILES | growth (HT29 colon) | growth (SNB-75 CNS) | growth (SNB-19 CNS) | growth (U251 CNS) | growth (PC-3 prostate) [%] | growth (SK-MEL-5 melanoma) | growth (UACC-62 melanoma) | growth (LOX IMVI melanoma) | growth (SK-MEL-28 melanoma) [%] | growth (SK-MEL-2 melanoma) | growth (EKVX NSCLC) [%] | growth (SN12C renal) | growth (UO-31 renal) [%] | growth (TK-10 renal) [%] | growth (ACHN renal) [%] | growth (CAKI-1 renal) [%] | growth (A498 renal) | growth (CCRF-CEM leukemia) | growth (MOLT-4 leukemia)
1 | N=C(N)c1ccc(-c2ccc(-c3ccc(Cl)cc3)o2)o1 | -58.3% (active) | 69.8% | -68.3% (active) | -95.5% (active) | 43.9 | 76% | -67.4% (active) | -73% (active) | 96.9 | 82.1% | 68.3 | -58.9% (active) | 46 | 72.1 | 28.3 | 54.2 | 61.3% | -20.3% (active) | -28.9% (active)
2 | NC(=S)N/N=C/c1cn(-c2ccccc2)nc1-c1cc2ccccc2oc1=O | 14.7% | 8.48% (active) | 56.6% | 45.2% | 67.5 | 46.3% | 34.2% | 46.3% | 69.7 | 39.2% | 75.3 | 63.1% | 50.7 | 77.2 | 77.4 | 44.1 | -6.2% (active) | 53.7% | 33.4%
3 | CCn1cc(C(=O)N/N=C/c2ccc(Br)cc2)c(=O)c2cc(F)c(N3CCNC(C)C3)c(F)c21 (stereo not given) | -31.7% (active) | 85.6% | 54.5% | 1.38% (active) | 68.3 | 82.4% | 101% | -78.2% (active) | 91.2 | 97.7% | 86.9 | 52.2% | 68.4 | 99.6 | 88.8 | 68.5 | 98% | 29.7% | 22%
4 | COc1ccc(-c2nnc(SCC(=O)Nc3ccc(/C(C)=N\O)cc3)n2-c2ccccc2)cc1OC | 91.2% | -16.5% (active) | 75.8% | 34.4% | 110 | 94.6% | 82.8% | 80.1% | 87.3 | 57.6% | 71.1 | 71.8% | 104 | 41.1 | 75.5 | 87.4 | 91.8% | 98.5% | 91.7%
5 | O=C(CSc1nc2ccc([N+](=O)[O-])cc2[nH]1)Nc1cccc([N+](=O)[O-])c1 | 57.6% | 49.5% | 64.2% | 41.5% | 44.8 | 19.7% | 21.1% | 57.8% | 55.7 | 49.2% | 48.8 | 49.6% | 33.4 | 69.5 | 62.5 | 41.2 | 31.7% | 40.8% | 43.6%
6 | Cc1c2ccccc2nc2c1ccc1cccnc12 | 70.9% | 71.1% | 88.8% | 84.7% | 65.1 | 53% | 94.6% | 105% | 113 | 95.5% | 62.7 | 88.7% | 83.9 | – | 97.3 | 77 | 80.2% | 77.8% | 68.3%
7 | Cn1cc(C(=O)c2nc(-c3c[nH]c4ccc(Br)cc34)no2)c2cc(Br)ccc21 | 44% | 73.7% | 86.2% | 52% | 39.3 | 83.4% | 86.1% | – | 92 | 109% | 60.5 | 80.1% | 67 | 99.9 | 80.9 | 67.4 | 106% | 45.6% | 85%
8 | NC(=O)OCCn1cc(-c2nc(-c3c[nH]c4ncccc34)cs2)c2ccccc21 | 8.34% (active) | 10.6% | 42.2% | 20% | 33.2 | 18.5% | 32.9% | 30.1% | 61.7 | 2.38% (active) | 42.1 | 49.1% | 34.1 | 62.3 | 38 | 34.5 | -11.7% (active) | 21.7% | 19.6%
9 | Nc1c(C(=O)O)cc(Cl)cc1[N+](=O)[O-] | 97.7% | 89.8% | 112% | 104% | 80.8 | 103% | 96.4% | 100% | 109 | 110% | 103 | 93.9% | 79.3 | 118 | 96.5 | 111 | 100% | 78.6% | 94.2%
10 | O=C1CCC(C(=O)NN(c2ccccc2)c2ccccc2)N1 (stereo not given) | 111% | 89.2% | 100% | 103% | 14.3 | 106% | 94.4% | 95% | 109 | 105% | 102 | 97.8% | 85.5 | 82.8 | 103 | 78 | 103% | 22% | 50%
11 | O=C(CCCCNC(=O)c1cc(=O)c(O)co1)Nc1ccccc1 | 98.2% | 84.9% | 102% | 92.8% | 95.9 | 98.6% | 90.1% | – | 103 | 98.8% | 95.6 | 88.4% | 76.4 | 98.3 | 31.5 | 94.3 | 98.2% | 6.26% (active) | 20.3%
12 | Nc1c(C(=O)Nc2ccncc2)sc2nc3c(cc12)CCCCC3 | 52.9% | 93.5% | 95.9% | 83.7% | 83.8 | -0.0144% (active) | 80.7% | 84% | 82.5 | 93.7% | 74.2 | 78.9% | 66.6 | 85.9 | 88.6 | – | 74.5% | 54.4% | 40.3%
13 | COc1cccc(NC(=O)c2cccc(C3CCc4c(cc(OC)c(OC)c4OC)O3)c2)c1 (stereo not given) | 71.9% | 85.6% | 74.1% | 75.5% | 28.9 | 36.4% | 40.6% | 59.9% | 81.5 | 65.5% | 69.1 | 55.2% | 34.5 | 74.5 | 66.8 | 80.3 | 30.2% | 22.1% | 7.7% (active)
14 | CCOC(=O)c1n[nH]n2c1nc(=O)c1cnn(C)c12 | 107% | 103% | 102% | 100% | 97.7 | 105% | 106% | 103% | 113 | 99.6% | 102 | 105% | 84.4 | – | 105 | 103 | 110% | 95.6% | 99.7%
15 | Cc1ccc(-c2cc(C(=O)N3N=C(c4ccc(N)cc4)CC3c3ccc(Cl)cc3)c3ccccc3n2)cc1 (stereo not given) | -1.84% (active) | -4.36% (active) | 42.1% | 22.5% | 15.4 | 12.4% | 39.2% | 37.2% | 72.6 | 2.76% (active) | 44.5 | 48.8% | 42.9 | 24.5 | 51.7 | 24 | 0.316% (active) | 12.8% | 25.2%
